For 102 compounds, outcome results are on record in PubChem BioAssay AID1671448 (Corson Lab, School of Medicine, Indiana University, 2021).

Each structure is given as a SMILES string. The whole screen tested about 20,000 compounds, of which about 660 (3.3%) were called active.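 Rule for the calls: active = enzyme reaction rate more than 3 SD below the solvent-only control wells on the same plate; inactive = the rest.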 Shown is part of a subset that was picked to be rich in actives.

The target in this experiment is Ferrochelatase, mitochondrial (Homo sapiens) (UniProt P22830). Description: inhibitors of human ferrochelatase, primary screen, biochemical, purified FECH, Ni-mesoporphyrin absorbance (AID 1671448). The conditions noted are these: Ni-mesoporphyrin absorbance 550 nm, screened at 10 µM (by protocol).
Ferrochelatase, mitochondrial (Homo sapiens), sequence (P22830 whole entry, looked up): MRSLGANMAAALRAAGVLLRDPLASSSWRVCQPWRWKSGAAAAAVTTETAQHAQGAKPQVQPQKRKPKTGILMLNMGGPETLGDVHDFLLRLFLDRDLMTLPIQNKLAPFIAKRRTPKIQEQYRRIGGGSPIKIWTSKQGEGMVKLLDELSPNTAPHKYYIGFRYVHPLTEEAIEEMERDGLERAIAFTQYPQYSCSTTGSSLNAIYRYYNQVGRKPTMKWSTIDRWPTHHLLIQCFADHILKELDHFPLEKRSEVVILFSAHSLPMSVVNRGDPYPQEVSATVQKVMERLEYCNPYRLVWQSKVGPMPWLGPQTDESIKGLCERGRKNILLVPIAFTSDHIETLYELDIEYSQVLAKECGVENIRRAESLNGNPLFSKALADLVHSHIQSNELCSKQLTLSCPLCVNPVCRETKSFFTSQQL
Turning to `Cc1cccc(-c2ncc(CNCCNC(=O)c3ccccc3Cl)cn2)c1`, the compound was classed as inactive.

With `CCOc1ccc(-c2nc(CSc3nc4c(c(=O)[nH]3)CCCC4)c(C)o2)cc1OC`, the outcome was inactive.

Consider `Cc1cc(C)cc(Nc2nc(N3CCOCC3)nc3c2cnn3-c2ccccc2)c1`, for which the outcome was inactive.

For `Cc1ccc(C2=CC(c3c(F)cccc3Cl)n3nc(NC(=O)c4ccco4)nc3N2)cc1` (configuration not stated), the compound was classed as inactive.

For the compound `Cc1nn(C)cc1-c1c(-c2ccccc2)ncn1CCNC(=O)c1ccncc1`, the compound was called inactive.

On to `Cc1nnnn1CCCN1CCC(Cc2cccc(C(=O)O)c2)CC1`, for which the result was inactive.

On to `COCc1nc2cccnc2n1C1CCN(S(=O)(=O)c2ccc(C)c(C)c2)CC1`, for which the call was inactive.

Consider `Cc1cccc(CN2CCCN(CC(=O)NCc3ccc(Cl)cc3)S2(=O)=O)c1`, for which the result was inactive.

For `COCCNC(=O)Cn1c(C(=O)OC)cc2ccsc21`, the call was inactive.

As for `COc1ccc(CNC(=O)CN2c3ccc(C(C)C)cc3-c3ccccc3S2(=O)=O)cc1`, the call was active.

Take `COc1nc2c(cc1CNC(=O)c1ccncc1F)C(=O)N(C1CCCC1)C2`: the result was inactive.

Regarding `CCOCCCNC(=O)C1CCN(c2ccc(-c3ccc(C)cc3)nn2)CC1`, the result was inactive.

For the compound `Cc1ccc(-c2cc(N3CCN(S(=O)(=O)c4ccccc4)CC3)ncn2)cc1`, the compound was called inactive.

As for `CCCN(CCC)C(=O)C1CCCN(c2ncnc3c2nc2n3CCCCC2)C1` (configuration not stated), the outcome was inactive.

For `O=C(NCC1CCN(Cc2ccccc2F)C1)c1cc(Cl)no1` (configuration not stated), the result was inactive.

On to `Cc1cccc(Cn2c(=O)c3cnc(-c4ccncc4)nc3n(C)c2=O)c1`, for which the compound was called inactive.

Consider `CC(C)NC(=O)C1CCC(Cn2c(=O)c3sccc3n(CC(=O)NCc3ccco3)c2=O)CC1` (configuration not stated), for which the compound was classed as inactive.

`COc1ccc(CNC(=O)N2CCN(c3cc(-c4ccc(OC)cc4)ncn3)CC2)cc1`: the compound was called inactive.

On to `Fc1ccc(-c2cc(CNc3nccc(C4CCCC4)n3)no2)cc1`, for which the outcome was inactive.

`Cc1ccc(-c2c(-c3ccccc3)ncn2CCN2CCCC2=O)c(F)c1`: the compound was classed as inactive.

Consider `CC1CNC(=O)CCN1Cc1ccc2cccc(Cl)c2n1` (configuration not stated), for which the result was inactive.

Take `O=C1CN(S(=O)(=O)c2cc(C(=O)N3CCCC3)cs2)c2ccccc2N1`: the result was inactive.

Take `CCCc1cc(=O)n2[nH]c(CNc3ccc(C)cc3C)nc2n1`: the outcome was inactive.

Consider `O=C(CCn1nnc2ccccc21)N1CCCC(c2ccn[nH]2)C1` (configuration not stated), for which the compound was called inactive.

`CCc1nc(C)c(C(=O)N2CCN(c3nsc4ccccc34)CC2)o1`: the call was inactive.

With `CN(CCC1CCCCO1)C(=O)c1ccc(CSc2ncn[nH]2)o1` (configuration not stated), the call was inactive.

For the compound `Cc1ccc(-c2ccnc(NCc3cnn4ccccc34)n2)c(C)n1`, the outcome was inactive.

Take `COc1ccccc1NCc1nc2nc(C(C)C)cc(=O)n2[nH]1`: the compound was called active.

As to `Cc1cc(NC(=O)c2ccc(C(C)(C)C)cc2)n(-c2ncnc3c2cnn3-c2ccc(Cl)cc2)n1`, the result was inactive.

With `CCc1c(C)nc2ncnn2c1Sc1ccc(NC(=O)CC(C)C)cc1`, the compound was called inactive.

As for `CCn1ccc(-c2n[nH]c(=O)n2Cc2ccccc2F)n1`, the result was inactive.

Regarding `O=C(NCc1ccccc1)c1nc[nH]c1C(=O)NCc1cccc(C(F)(F)F)c1`, the outcome was active.

For `CCCS(=O)(=O)N1CCC(n2c(C(F)(F)F)nc3cccnc32)CC1`, the result was inactive.

With `Cc1cc(C)n(CCC(=O)N(Cc2ccccc2C)CC2CCCO2)c(=O)n1` (configuration not stated), the compound was classed as inactive.

Turning to `OCCCc1nc2ccccc2n1-c1ccc2[nH]ccc2c1`, the result was inactive.

On to `CCN(CC)Cc1cnc2c(C(=O)Nc3cccc4cc(C)oc34)cnn2c1`, for which the compound was classed as inactive.

As to `O=C(O)CSc1nnc(C2CCCNC2)n1-c1cccc(Cl)c1` (configuration not stated), the compound was classed as inactive.

On to `CCc1cc(Sc2ccc(NC(=O)Cc3cccs3)cc2)n2ncnc2n1`, for which the compound was called inactive.

On to `CCCNC(=O)NCC1CCCN(Cc2ccco2)C1` (configuration not stated), for which the call was inactive.

For `O=C(O)[C@H]1C[C@@H](O)CCN1C(=O)C1(c2ccc(Cl)cc2)CC1`, the compound was called inactive.

`Cc1ccc(C2=CC(c3ccc(C)cc3)n3nc(NC(=O)c4ccco4)nc3N2)cc1` (configuration not stated): the outcome was active.

Consider `CCCc1c(C)nc2ncnn2c1Sc1ccc(NS(=O)(=O)c2cc(C)cc(C)c2C)cc1`, for which the outcome was inactive.

As to `CCn1c(=O)n(-c2ccc(C)c(C)c2)c2nc(-c3cccc(F)c3F)nc(C(N)=O)c21`, the call was inactive.

As to `CCOC(=O)Cn1c(=O)n(-c2ccc(F)cc2)c2nc(-c3cccs3)nc(C(N)=O)c21`, the compound was called inactive.

With `O=C(CSc1nc(-c2ccco2)nc2cc(=O)[nH]n12)NCCCc1ccccc1`, the result was inactive.

For `CCOc1ccc(-c2nc(Cn3c(=O)c4cnc(-c5ccc(OC)cc5)nc4n(C)c3=O)c(C)o2)cc1`, the result was inactive.

On to `Cn1c(=O)n(CC(=O)N2CCOCC2)c(=O)c2cnc(-c3ccccc3)nc21`, for which the call was active.

For `COc1ccc(NC2=NC(C(=O)Nc3cc(OC)ccc3OC)CC(=O)N2)cc1` (configuration not stated), the result was inactive.

Consider `CCC(=O)Nc1ccccc1-c1nnc(SC(CC)C(=O)Nc2ccc(OC)cc2)[nH]c1=O` (configuration not stated), for which the result was inactive.

Consider `COc1ccc(CNc2nc3nc(CNc4ccc(Br)cc4)cc(=O)n3[nH]2)cc1`, for which the compound was called inactive.

Consider `Cc1noc(C)c1CN(C)Cc1ccc(C2CCCO2)s1` (configuration not stated), for which the outcome was inactive.

Turning to `CCOc1ccc(S(=O)(=O)NCCn2c(-c3ccccc3)nc3cccnc32)cc1`, the compound was classed as inactive.

As for `Cc1ccsc1CN(C)C(=O)c1ccc(-c2ncn[nH]2)cc1`, the outcome was inactive.

Regarding `CCOC(=O)c1cccc(Nc2cc(-c3ccc(C)cc3)nc(C)n2)c1`, the call was inactive.

Consider `COc1ccccc1CNc1nc2nc(CNc3ccc(F)cc3)cc(=O)n2[nH]1`, for which the compound was called inactive.

Consider `COc1cccc2c1OCCCN(C(=O)[C@@H]1Cc3ccccc3N1)C2`, for which the outcome was inactive.

For the compound `CCOc1c(N2CCc3ccccc3C2)c(=O)c1=O`, the outcome was inactive.

With `CCCC(=O)NC1CC(=O)N(c2ccc(OCC)cc2)C1` (configuration not stated), the outcome was inactive.

`Cc1ccccc1C(C(=O)N1CCCOCC1)N(C)C` (configuration not stated): the compound was classed as inactive.

For `CCCc1c(C)nc2ncnn2c1Sc1ccccc1NC(=O)c1cccs1`, the outcome was inactive.

Turning to `CCn1c(=O)n(-c2ccc(C)c(C)c2)c2nc(-c3ccc(F)cc3F)nc(C(N)=O)c21`, the result was inactive.

Turning to `Cc1ccc2nc(CNC(=O)Cc3ccc4c(c3)OCO4)[nH]c2c1`, the compound was called inactive.

Turning to `CCC(C)N(Cc1ccsc1)C(=O)c1cn2c(n1)CNCC2` (configuration not stated), the compound was called inactive.

`CCc1ccc(S(=O)(=O)N2CCN(Cc3nc4cccnc4n3-c3ccccc3)CC2)cc1`: the outcome was inactive.

In the case of `Cc1ccc(C2=CC(c3ccc(F)cc3)n3nc(NC(=O)c4cccs4)nc3N2)cc1` (configuration not stated), the compound was classed as inactive.

Turning to `Cc1ccc(S(=O)(=O)N2CCN(c3cc(-c4cccc(F)c4)ncn3)CC2)cc1C`, the compound was called inactive.

For `O=C(NCc1ccccc1)c1nc(N2CCOCC2)c2oc3ccccc3c2n1`, the result was inactive.

Turning to `Cc1c(F)cccc1NC(=O)CNC(c1ccccn1)C(F)(F)F` (configuration not stated), the call was inactive.

With `Cc1cccc(CN2CCCN(CC(=O)Nc3ccc(Cl)cc3)S2(=O)=O)c1`, the result was inactive.

On to `CCCc1cc(NCc2ccc(OC)cc2)n2nc(-c3cccnc3)nc2n1`, for which the compound was called inactive.

As for `CCc1cc(Sc2ccccc2NC(=O)c2cccc(Cl)c2)n2nc(C)nc2n1`, the compound was classed as active.

Consider `Cc1cc(C)c(CN2CCN(Cc3ccccc3Cl)S2(=O)=O)c(C)c1`, for which the outcome was inactive.

Regarding `Cc1ccc(-c2ccnc(-c3ccc(CCC(=O)O)cc3)n2)c(C)n1`, the compound was called inactive.

Consider `CC(C)c1nc(CN(C)C(=O)c2cnn3ccn(C)c23)cs1`, for which the compound was called inactive.

Regarding `CCCc1cc(Sc2ccc(NC(=O)Nc3cccc(F)c3)cc2)n2ncnc2n1`, the compound was called inactive.

For `CCCn1ccnc1C1CC(=O)Nc2c1c(C(C)C)nn2-c1ccccc1` (configuration not stated), the compound was classed as inactive.

Consider `Cc1ccc(-c2cc(Nc3ccc(C(N)=O)cc3)nc(C)n2)cc1`, for which the call was inactive.

As for `COc1ccccc1NC(=O)CN1CCN(Cc2ccccc2C)S1(=O)=O`, the compound was classed as inactive.

In the case of `COc1cccc2c1OCC(CN1CCC(O)(c3ccc(C)cn3)CC1)=C2`, the result was inactive.

On to `O=C1NC(c2cccnc2)(C2CCNCC2)C(=O)N1Cc1ccccc1F` (configuration not stated), for which the call was inactive.

Consider `CN1CCN(Cc2ccc(-n3cccn3)cc2)CC1C(=O)O` (configuration not stated), for which the compound was classed as inactive.

In the case of `COCCNC(=O)C1(C)Cn2c(cc3ccsc32)C(=O)N1c1ccc(OC)cc1` (configuration not stated), the outcome was inactive.

For the compound `CN1CCC(Cc2noc(CCc3nc4cccnc4n3C)n2)CC1`, the compound was classed as inactive.

Take `O=S(=O)(NCCCc1nc2ccccc2o1)NCc1ccccc1`: the compound was called inactive.

For `Cc1nc(N2CCCCC2)ncc1C(=O)N1CCC2(CCN(C)C2)CC1`, the call was inactive.

In the case of `O=C1CC(c2cccnc2)c2cnn(CC3CC3)c2N1` (configuration not stated), the compound was classed as inactive.

Consider `Cc1ccc(C(=O)Nc2nc3n(n2)C(c2ccccc2)C=C(c2ccc(Cl)cc2)N3)cc1` (configuration not stated), for which the compound was called inactive.

As for `CC(NC(=O)CCc1c[nH]c2ccccc12)c1cn2ncsc2n1` (configuration not stated), the outcome was inactive.

Turning to `CCC1=C(c2ccc(OC)cc2)S(=O)(=O)N(CC(=O)NCc2ccc(OC(C)C)cc2)C1=O`, the compound was called inactive.

On to `COc1ccc(N2C(=O)CCS2(=O)=O)cc1S(=O)(=O)Nc1cc(Cl)ccc1C`, for which the result was inactive.

As for `CC(=O)Nc1ccc(S(=O)(=O)N2CCN(Cc3nc4cccnc4n3-c3ccc(C)cc3)CC2)cc1`, the compound was classed as active.

In the case of `CNS(=O)(=O)c1ccc(C2NCCc3[nH]cnc32)cc1` (configuration not stated), the compound was called inactive.

For the compound `CCn1cc(CN2CCN(C)C3(CCN(C(=O)c4ccco4)CC3)C2)cn1`, the compound was classed as inactive.

For the compound `O=C(O)CC1CNCCN(C(=O)c2cccc(Oc3ccccc3)c2)C1` (configuration not stated), the compound was classed as inactive.

As for `COc1ccc(N2CCCS2(=O)=O)cc1NC(=O)COc1ccc(C)cc1`, the outcome was inactive.

On to `O=C(Nc1ccccc1)c1cc2n(n1)CCN(Cc1cnc[nH]1)C2`, for which the compound was classed as inactive.

As to `CCc1ccc(CNC(=O)Cn2c(=O)c3cnc(-c4ccccc4)nc3n(C)c2=O)cc1`, the compound was called inactive.

As to `Cc1cccc(CNC(=O)N2CCN(Cc3nc4cccnc4n3-c3ccc(F)cc3)CC2)c1`, the compound was classed as inactive.

For `NC(=O)c1cccc(CC2CCN(C(=O)c3cnn4cccnc34)C2)c1` (configuration not stated), the call was inactive.

For the compound `CCN(CC)c1nc(Nc2ccc(C)cc2)c2cnn(-c3ccccc3)c2n1`, the call was inactive.

In the case of `CCc1c(C)nc2ncnn2c1Sc1ccc(NS(=O)(=O)c2cc(OC)ccc2OC)cc1`, the outcome was inactive.

With `Cn1nc(-c2ccccc2)c(-c2ccccc2)c(C(=O)Nc2ccc(S(N)(=O)=O)cc2)c1=O`, the compound was called inactive.
